The text below walks through data of paper PMC5700166.

Where a chain is given by its changes, count along the chain named.

What all share (assay): protein-binding microarray (PBM); PBM: ~300 nM protein, 6 mM HEPES pH 7.8, 80 mM KCl, 0.5 mM EDTA, 0.5 mM EGTA, 6% glycerol, 35 ng/ul poly-dIdC, 1% milk, 1 h, room temperature; Ap Aiptasia and Nv Nematostella (sea anemones) / Co Capsaspora / Aq Amphimedon (sponge) / Dm Drosophila / Hu human; RHD is the Rel homology domain; high values mean tight binding
What all share (details): dsDNA, one strand shown

For one assay, the target named is T1, GST-Ap-NF-kB RHD (Exaiptasia pallida (Aiptasia), UniProt A0A913YAJ5 2-422).
T1 sequence: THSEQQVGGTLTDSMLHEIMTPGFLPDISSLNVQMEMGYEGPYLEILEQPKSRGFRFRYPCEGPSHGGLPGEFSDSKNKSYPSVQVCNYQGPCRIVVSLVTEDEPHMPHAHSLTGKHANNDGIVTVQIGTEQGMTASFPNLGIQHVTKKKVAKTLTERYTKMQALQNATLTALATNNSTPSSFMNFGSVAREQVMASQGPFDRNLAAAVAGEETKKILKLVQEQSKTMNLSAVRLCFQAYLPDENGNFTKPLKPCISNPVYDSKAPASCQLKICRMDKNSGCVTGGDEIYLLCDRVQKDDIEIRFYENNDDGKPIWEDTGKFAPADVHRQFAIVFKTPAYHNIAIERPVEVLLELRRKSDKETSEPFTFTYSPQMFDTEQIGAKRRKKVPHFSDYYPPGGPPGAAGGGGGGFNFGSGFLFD

For assay [1], the target named is T2, GST-Nv-NF-kB (Cys allele) (Nematostella vectensis, UniProt E5G601 2-411).
T2 sequence: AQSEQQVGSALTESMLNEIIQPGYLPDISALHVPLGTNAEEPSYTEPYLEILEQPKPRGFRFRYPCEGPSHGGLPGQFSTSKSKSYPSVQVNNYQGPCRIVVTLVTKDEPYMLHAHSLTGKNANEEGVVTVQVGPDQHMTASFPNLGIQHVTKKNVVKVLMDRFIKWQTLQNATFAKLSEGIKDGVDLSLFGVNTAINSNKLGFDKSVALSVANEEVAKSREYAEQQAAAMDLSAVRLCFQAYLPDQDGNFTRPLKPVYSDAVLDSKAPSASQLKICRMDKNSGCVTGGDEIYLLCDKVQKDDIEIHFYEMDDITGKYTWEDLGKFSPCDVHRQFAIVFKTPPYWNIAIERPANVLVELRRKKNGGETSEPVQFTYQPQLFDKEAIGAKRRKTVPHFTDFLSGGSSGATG

Assay [2] deals with T3, GST-Nv-NF-kB (Ser allele) (Nematostella vectensis, UniProt A7UNT2 2-411).
T3 sequence: T2 sequence with Q21R, C66S, S207N, E215Q, V217A, E225K, A268E, D399E

A further assay has as its target T4, GST-Co-NF-kB (Capsaspora owczarzaki, UniProt F1ARL5 200-546).
T4 sequence: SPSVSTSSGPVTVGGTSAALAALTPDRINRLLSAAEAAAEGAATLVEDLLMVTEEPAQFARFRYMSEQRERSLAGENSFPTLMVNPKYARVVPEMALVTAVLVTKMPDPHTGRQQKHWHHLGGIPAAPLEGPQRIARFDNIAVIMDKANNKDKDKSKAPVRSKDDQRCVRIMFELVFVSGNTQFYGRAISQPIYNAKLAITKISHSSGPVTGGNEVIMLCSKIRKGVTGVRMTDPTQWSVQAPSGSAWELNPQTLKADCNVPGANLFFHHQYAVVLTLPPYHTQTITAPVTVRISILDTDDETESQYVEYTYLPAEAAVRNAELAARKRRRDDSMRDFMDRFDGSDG

In another assay the target is T5, GST-Dm-Relish (Drosophila melanogaster, UniProt Q94527 99-473).
T5 sequence: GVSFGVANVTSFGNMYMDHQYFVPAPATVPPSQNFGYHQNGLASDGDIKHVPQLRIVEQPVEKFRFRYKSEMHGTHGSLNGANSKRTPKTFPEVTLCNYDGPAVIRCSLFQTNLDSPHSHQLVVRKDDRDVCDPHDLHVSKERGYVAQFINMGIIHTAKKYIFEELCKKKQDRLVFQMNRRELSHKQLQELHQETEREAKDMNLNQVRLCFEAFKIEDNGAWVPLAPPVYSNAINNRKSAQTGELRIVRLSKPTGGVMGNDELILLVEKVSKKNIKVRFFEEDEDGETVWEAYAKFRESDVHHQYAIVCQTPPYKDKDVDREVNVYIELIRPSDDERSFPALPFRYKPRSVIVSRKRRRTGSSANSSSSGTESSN

In the next assay the target is T6, GST-Aq-NF-kB (Amphimedon queenslandica, UniProt A9Y5G7 2-389).
T6 sequence: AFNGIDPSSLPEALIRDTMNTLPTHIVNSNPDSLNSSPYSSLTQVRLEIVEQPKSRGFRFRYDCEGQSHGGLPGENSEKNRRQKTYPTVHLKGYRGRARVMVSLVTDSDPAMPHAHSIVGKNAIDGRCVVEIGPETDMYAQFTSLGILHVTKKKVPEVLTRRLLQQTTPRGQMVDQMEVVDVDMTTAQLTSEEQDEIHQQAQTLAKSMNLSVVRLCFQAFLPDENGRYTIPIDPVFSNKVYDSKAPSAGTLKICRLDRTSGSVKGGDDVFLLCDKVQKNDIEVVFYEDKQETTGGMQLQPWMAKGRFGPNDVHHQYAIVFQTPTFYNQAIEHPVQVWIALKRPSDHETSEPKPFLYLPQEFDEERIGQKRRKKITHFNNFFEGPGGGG

The target in another assay is GST-Hu-p50 (Homo sapiens, UniProt P19838 7-356).
GST-Hu-p50, sequence (P19838 7-356): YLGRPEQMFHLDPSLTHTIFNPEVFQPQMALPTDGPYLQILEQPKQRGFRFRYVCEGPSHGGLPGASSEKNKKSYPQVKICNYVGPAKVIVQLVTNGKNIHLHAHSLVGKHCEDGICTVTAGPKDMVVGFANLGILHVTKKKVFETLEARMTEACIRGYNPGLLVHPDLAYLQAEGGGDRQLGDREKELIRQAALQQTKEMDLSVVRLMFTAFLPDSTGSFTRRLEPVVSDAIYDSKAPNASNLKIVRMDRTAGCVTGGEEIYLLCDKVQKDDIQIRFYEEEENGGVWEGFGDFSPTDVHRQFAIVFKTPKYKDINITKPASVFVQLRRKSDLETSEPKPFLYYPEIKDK

Take “CCGATTAACATCAGGATACCCCCTGATGTTAATCGGGTCTTGATTCGCTTGACGCTGCTG”: the binding signal with GST-Ap-NF-kB RHD was 7.7 z-score; in assay [1], 4.68 z-score; in assay [2] it was 4.35 z-score; with GST-Co-NF-kB, 4.59 z-score; with GST-Dm-Relish it was 5.79 z-score; with GST-Aq-NF-kB, 6.35 z-score. The same sequence returned a binding signal with GST-Hu-p50 of 5.02 z-score.
As to “CCGATTAACATCAATTATCCCCCTGATGTTAATCGGGTCTTGATTCGCTTGACGCTGCTG”, the binding signal with GST-Ap-NF-kB RHD was determined as 6.74 z-score; in assay [1] it was 5.48 z-score; in assay [2], 6.6 z-score; with GST-Co-NF-kB, 7.87 z-score; with GST-Dm-Relish, 4.31 z-score; with GST-Aq-NF-kB, 5.15 z-score. The sequence further returned a binding signal with GST-Hu-p50 of 5.52 z-score.
On to “CCGATTAACATCAGAAAACCCCATGATGTTAATCGGGTCTTGATTCGCTTGACGCTGCTG”, for which the binding signal with GST-Ap-NF-kB RHD is 6.36 z-score; in assay [1], 5.53 z-score; in assay [2], 4.86 z-score; in the assay with GST-Co-NF-kB, 1.75 z-score; in the assay with GST-Dm-Relish it was 8.35 z-score; with GST-Aq-NF-kB, 5.03 z-score. In the assay with GST-Hu-p50, this sequence displayed a binding signal of 5.88 z-score.
Take “CCGATTAACATCAGGGAAACACCTGATGTTAATCGGGTCTTGATTCGCTTGACGCTGCTG”: the binding signal in the assay with GST-Ap-NF-kB RHD was determined as 5.49 z-score; in assay [1] it was 6.62 z-score; in assay [2], 6.01 z-score; with GST-Co-NF-kB, 2.74 z-score; with GST-Dm-Relish, 6.92 z-score; in the assay with GST-Aq-NF-kB it was 7.75 z-score. Besides, the binding signal with GST-Hu-p50 worked out at 5.15 z-score.
As to “CCGATTAACATCACGGGGGAAACTGATGTTAATCGGGTCTTGATTCGCTTGACGCTGCTG”, the binding signal turned out to be 7.25 z-score with GST-Ap-NF-kB RHD; 5.82 z-score in assay [1]; 8.94 z-score in assay [2]; 12.2 z-score with GST-Co-NF-kB; 3.91 z-score in the assay with GST-Dm-Relish; 4.97 z-score with GST-Aq-NF-kB. In addition, the binding signal with GST-Hu-p50 stood at 6.34 z-score.
In the case of “CCGATTAACATCAGAAACTCCCCTGATGTTAATCGGGTCTTGATTCGCTTGACGCTGCTG”, the binding signal with GST-Ap-NF-kB RHD was found to be 8.69 z-score; in assay [1] it was 7.68 z-score; in assay [2] it was 7.84 z-score; with GST-Co-NF-kB, 5.37 z-score; with GST-Dm-Relish it was 7.08 z-score; with GST-Aq-NF-kB, 7.47 z-score. The sequence further returned a binding signal with GST-Hu-p50 of 6.42 z-score.
Consider “CCGATTAACATCAGGGGAAACAATGATGTTAATCGGGTCTTGATTCGCTTGACGCTGCTG”, for which the binding signal was found to be 5.65 z-score with GST-Ap-NF-kB RHD; 7.25 z-score in assay [1]; 9.76 z-score in assay [2]; 8.67 z-score in the assay with GST-Co-NF-kB; 3.09 z-score in the assay with GST-Dm-Relish; 4.59 z-score with GST-Aq-NF-kB. For the same sequence, the binding signal in the assay with GST-Hu-p50 is 5.36 z-score.
Turning to “CCGATTAACATCACACAATCCCCTGATGTTAATCGGGTCTTGATTCGCTTGACGCTGCTG”, the binding signal was found to be 6.64 z-score with GST-Ap-NF-kB RHD; 6.65 z-score in assay [1]; 8.71 z-score in assay [2]; 2.94 z-score in the assay with GST-Co-NF-kB; 3.98 z-score with GST-Dm-Relish; 4.86 z-score with GST-Aq-NF-kB. The binding signal with GST-Hu-p50 came to 5.87 z-score.
Regarding “CCGATTAACATCAAAAACCCCCCTGATGTTAATCGGGTCTTGATTCGCTTGACGCTGCTG”, the binding signal came to 10.5 z-score with GST-Ap-NF-kB RHD; 9.26 z-score in assay [1]; 9.71 z-score in assay [2]; 5.82 z-score in the assay with GST-Co-NF-kB; 11.3 z-score with GST-Dm-Relish; 8.84 z-score with GST-Aq-NF-kB. The binding signal with GST-Hu-p50 stood at 7.78 z-score.
Take “CCGATTAACATCAAGAAACCCCCTGATGTTAATCGGGTCTTGATTCGCTTGACGCTGCTG”: the binding signal came to 9.53 z-score with GST-Ap-NF-kB RHD; 8.55 z-score in assay [1]; 9.47 z-score in assay [2]; 3.31 z-score with GST-Co-NF-kB; 10 z-score with GST-Dm-Relish; 7.67 z-score with GST-Aq-NF-kB. The sequence also yielded a binding signal with GST-Hu-p50 of 7.53 z-score.
As for “CCGATTAACATCAAAACTTCCCCTGATGTTAATCGGGTCTTGATTCGCTTGACGCTGCTG”, the binding signal with GST-Ap-NF-kB RHD stood at 8.71 z-score; in assay [1], 10.4 z-score; in assay [2], 12.1 z-score; in the assay with GST-Co-NF-kB, 9.44 z-score; in the assay with GST-Dm-Relish, 8.98 z-score; with GST-Aq-NF-kB, 8.18 z-score. The binding signal in the assay with GST-Hu-p50 was 7.33 z-score.
Turning to “CCGATTAACATCAGGGGGGAGTATGATGTTAATCGGGTCTTGATTCGCTTGACGCTGCTG”, the binding signal in the assay with GST-Ap-NF-kB RHD amounted to 6.07 z-score; in assay [1], 5.01 z-score; in assay [2], 5.11 z-score; with GST-Co-NF-kB, 6.88 z-score; with GST-Dm-Relish, 3.7 z-score; with GST-Aq-NF-kB it was 4.54 z-score. In addition, the binding signal with GST-Hu-p50 was found to be 6.15 z-score.
“CCGATTAACATCAGGGGGGGCTATGATGTTAATCGGGTCTTGATTCGCTTGACGCTGCTG”: the binding signal with GST-Ap-NF-kB RHD came to 4.3 z-score; in assay [1], 3.34 z-score; in assay [2], 3.58 z-score; with GST-Co-NF-kB, 5.06 z-score; in the assay with GST-Dm-Relish, 4.12 z-score; with GST-Aq-NF-kB, 4.07 z-score. In the assay with GST-Hu-p50, this sequence came in with a binding signal of 4.09 z-score.
